In PubChem BioAssay:
“And” between values parts separate entries of the source, which are not always exact repeats. Identical values can stand only once. Some of the results follow. Results filed as inconclusive are left out. The source made the active and inactive calls.

Tests used:
PubChem AID 1714 = details: HEK293-KCC2 + bumetanide/ouabain, thallium flux FluoZin2; at 10 µM; stronger effect = higher value
[1] = target: Solute carrier family 12 member 5 (Homo sapiens) (UniProt Q9H2X9); assay: KCC2 modulators without ouabain present, confirmation, cell-based, HEK293 KCC2, thallium flux, FluoZin2, secondary assay 2 (AID 1715;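 active = thallium flux slope more than 3 SD above or below the plate's solvent-only control mean, mostly below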;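 also: raw slope with 0.1% DMSO as baseline and bumetanide as block control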); details: HEK293-KCC2, thallium flux FluoZin2 fluorescence; at 10 µM; actives lie on both sides; F/F0 rise rate, 10–20 s post-thallium
[2] = thallium flux modulation in parental HEK cells, confirmation, counter-screen for KCC2 modulator project, cell-based, counterscreen 1 (AID 1716;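 active = thallium flux rate significantly above the same plate's solvent-only control wells, beyond their mean plus 3 SD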); details: HEK293 parental cells, thallium flux FluoZin2, ouabain; at 10 µM; baseline-ratio fluorescence slope, 10–20 s after thallium
[3] = target: Solute carrier family 12 member 5 (Homo sapiens) (UniProt Q9H2X9); assay: KCC2 inhibitors and activators, ouabain retest, confirmation, HEK-KCC2 cells (AID 1717;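 active = thallium flux slope beyond 3 SD from same-plate DMSO control mean in most replicates, usually higher, sometimes lower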;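 also: slope of initial-normalized fluorescence between seconds 10 and 20 after thallium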); details: HEK293-KCC2, thallium flux FluoZin2 fluorescence, at 10 µM, bidirectional: low = inhibitor, high = activator
[4] = native HEK Tl+ uptake effects, second counter-screen – HEK cells, counterscreen 2, counter-screen for KCC2 modulator project, confirmation (AID 1718;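 active = thallium flux slope above the same plate's solvent-control mean plus 3 SD in both duplicate wells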;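 also: run without ouabain in cells lacking the KCC2 cotransporter; slope of fluorescence scaled to its starting value between 10 and 20 s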); details: HEK293 parental, thallium flux FluoZin-2 fluorescence slope; at 10 µM
[5] = inhibitors of TNFa-induced NFkB p65 translocation, primary screen, imaging, HUVEC, MLSMR starter and 10KST1 sets (AID 438;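 active = inhibition above 20% together with a positive visual image hit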;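 also: compound added about 3h40 before a 20 min TNFalpha stimulation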;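 as to inhibition: signal is the nuclear over cytoplasmic p65 intensity ratio per well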); details: HUVEC TNFa-induced p65 nuclear translocation; cell count: measured here: nuclei count (cytotoxicity indicator), at 2.08 µM; inhibition: at 2 µM, stronger effect = higher value, 0% TNFa-plus-vehicle, 100% no-TNFa wells
[6] = inhibitors of mutant huntingtin aggregation, primary screen, imaging, exon1htt(103Q)mCFP cells, high-content imaging (AID 483;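 active = visual image review flags a hit and inhibition of aggregation exceeds 20%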;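 also: compound exposure lasted 3 days before fixation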;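 as to nuclei count: percent of the per-plate median nuclei count of sample wells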); details: exon1htt(103Q)mCFP cell line, aggregate imaging, at 2 µM; inhibition of aggregation: stronger effect = higher value; nuclei count: measured here: cell count, toxicity
[7] = inhibitors of E-selectin induction by TNFa, primary screen, imaging, HUVEC, immunofluorescence, MLSMR starter and 10KST1 sets (AID 487;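 active = visually confirmed hit in the image check and inhibition above 20%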;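 as to inhibition: signal is fraction of cell area covered by stained E-selectin grains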;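 as to nuclei count: 100% = median nuclei count of all wells on the same plate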); details: HUVEC TNFalpha-induced E-selectin immunofluorescence imaging, at 2 µM; inhibition: stronger effect = higher value; nuclei count: measured here: cell number, toxicity
[8] = DUSP6 inhibitors restoring Erk phosphorylation by chemical complementation, primary imaging in DUSP6-transfected HeLa (AID 609;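 active = compounds giving at least 50% inhibition in the cell-based MKP-3 phosphatase rescue imaging test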;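 as to inhibition: phospho-Erk level distribution per well compared with pooled transfected vehicle control wells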); details: HeLa MKP-3 transfected, phospho-Erk imaging KS statistic, at 10 µM, cells stimulated with TPA for 15 min
[9] = target: Dual specificity protein phosphatase 6 (Homo sapiens) (UniProt Q16828); assay: as above; details: HeLa MKP-3 transfected, phospho-Erk imaging KS statistic; at 10 µM; stronger effect = higher value; cells stimulated with TPA for 15 min
[10] = target: Voltage-gated potassium channel subunit beta-2 (Rattus norvegicus) (UniProt P62483); assay: KvBeta enzyme negative modulators, primary screen, biochemical, NADPH fluorescence (AID 622;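 active = fluorescence slope higher than the sample average by over 3 SD, cut at about -0.22 in these data, passing the limit was not always enough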;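 also: slope of raw intensity against log time taken from 70 to 1610 s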); details: recombinant KvBeta, 4-cyanobenzaldehyde reduction, at 10 µM, stronger effect = higher value
[11] = target: Voltage-gated potassium channel subunit beta-2 (Rattus norvegicus) (UniProt P62483); assay: KvBeta positive modulators, primary screen, biochemical, NADPH fluorescence (AID 623;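 active = NADPH fluorescence slope more negative than the mean of all samples by about 3 SD, 99.7% confidence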;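 also: fluorescence intensity change per second fitted from 20 to 320 s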); details: Recombinant KvBeta, NADPH fluorescence decrease slope, 10 min; at 10 µM; stronger effect = lower value
[12] = target: Alpha-2C adrenergic receptor (Homo sapiens) (UniProt P18825); assay: modulators of alpha2C/GIRK thallium flux, primary screen, cell-based, HEK293 alpha2C/GIRK1/2 (AID 624;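 active = fluorescence slope after compound addition differing from the mean of all screened samples at 99.7% confidence, in either direction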;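 also: slope of fluorescence ratio to pre-addition baseline per second over 15 to 24 s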); details: thallium flux BTC fluorescence, at 10 µM, actives lie on both sides
[13] = inhibitors of Chlamydomonas gravitaxis, primary screen, whole organism, Chlamydomonas reinhardtii, WT vs cilia-less mutant, absorbance, 96-well (AID 463189); details: OD600 absorbance, 2 days, at 10 µM, stronger effect = higher value;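 also: 0% = wild type cc124 cells in DMSO and 100% = ciliumless bld1 mutant cells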
[14] = inhibitors of Sendai virus-induced IRF3 signaling, primary screen, TLR/RLR signaling modifier project, cell-based, Sendai virus stimulus, luciferase, 10K MLSCN set (AID 602276;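 active = inhibition at or above 50% at 10 µM; inactive = inhibition below 50%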;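 also: firefly luciferase from ISG56 promoter only with Renilla not read in this screen; 0% = Sendai virus plus DMSO and 100% = medium plus DMSO without virus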); details: HEK293 RL24 IRF3 luciferase reporter, at 10 µM, stronger effect = higher value
[15] = inhibitors of poly I:C-induced TLR3 signaling, primary screen, cell-based, poly I:C stimulus, luciferase, 10K MLSCN set (AID 602277;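 active = inhibition of the reporter signal at or above 50%; inactive = inhibition below 50%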); details: HEK293-TLR3 RL24 IRF3 luciferase reporter, at 10 µM, stronger effect = higher value
[16] = target: Muscarinic acetylcholine receptor M4 (Homo sapiens) (UniProt P08173); assay: compounds altering M4/GIRK thallium flux, either direction, primary screen, M4 allosteric agonist project, cell-based, HEK293 M4/GIRK, BTC-AM (AID 625;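 active = fluorescence slope after compound addition differing from the mean of all tested samples at 99.7% confidence, mostly higher but some lower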;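 also: thallium influx through GIRK channels coupled to M4 in HEK293 cells with BTC-AM dye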); details: at 10 µM, actives lie on both sides
[17] = inhibitors of larval lipid processing in zebrafish, primary screen, whole organism, PED6 fluorescence, gall bladder and intestine (AID 686;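 active = a full or partial loss of lipid-probe fluorescence in the fish gall bladder, intestine or both, judged by eye; inactive = no fluorescence loss, or compound toxic to the fish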;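 also: larvae 5 to 7 days old with five fish per well; signal comes from phospholipase A2 cleavage of quenched PED6 carried via bile; overnight exposure to compound and PED6 before scoring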); details: Zebrafish larvae PED6 lipid processing, fluorescence scoring; screened at 20 µM (by protocol)
[18] = target: Solute carrier family 12 member 5 (Homo sapiens) (UniProt Q9H2X9); assay: KCC2 modulators in sodium-free buffer, confirmation, cell-based, HEK293 KCC2, thallium flux, secondary assay (AID 1713;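 active = thallium flux slope above the same plate's solvent-only control mean plus 3 SD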); details: FluoZin2 fluorescence, at 10 µM, stronger effect = higher value
[19] = measured here: cell density z-score
[20] = measured here: nuclear c-Myc green intensity z-score
[21] = measured here: nuclear pErk red intensity z-score, stronger effect = higher value

Solute carrier family 12 member 5 (Homo sapiens), sequence (Q9H2X9 whole entry, looked up): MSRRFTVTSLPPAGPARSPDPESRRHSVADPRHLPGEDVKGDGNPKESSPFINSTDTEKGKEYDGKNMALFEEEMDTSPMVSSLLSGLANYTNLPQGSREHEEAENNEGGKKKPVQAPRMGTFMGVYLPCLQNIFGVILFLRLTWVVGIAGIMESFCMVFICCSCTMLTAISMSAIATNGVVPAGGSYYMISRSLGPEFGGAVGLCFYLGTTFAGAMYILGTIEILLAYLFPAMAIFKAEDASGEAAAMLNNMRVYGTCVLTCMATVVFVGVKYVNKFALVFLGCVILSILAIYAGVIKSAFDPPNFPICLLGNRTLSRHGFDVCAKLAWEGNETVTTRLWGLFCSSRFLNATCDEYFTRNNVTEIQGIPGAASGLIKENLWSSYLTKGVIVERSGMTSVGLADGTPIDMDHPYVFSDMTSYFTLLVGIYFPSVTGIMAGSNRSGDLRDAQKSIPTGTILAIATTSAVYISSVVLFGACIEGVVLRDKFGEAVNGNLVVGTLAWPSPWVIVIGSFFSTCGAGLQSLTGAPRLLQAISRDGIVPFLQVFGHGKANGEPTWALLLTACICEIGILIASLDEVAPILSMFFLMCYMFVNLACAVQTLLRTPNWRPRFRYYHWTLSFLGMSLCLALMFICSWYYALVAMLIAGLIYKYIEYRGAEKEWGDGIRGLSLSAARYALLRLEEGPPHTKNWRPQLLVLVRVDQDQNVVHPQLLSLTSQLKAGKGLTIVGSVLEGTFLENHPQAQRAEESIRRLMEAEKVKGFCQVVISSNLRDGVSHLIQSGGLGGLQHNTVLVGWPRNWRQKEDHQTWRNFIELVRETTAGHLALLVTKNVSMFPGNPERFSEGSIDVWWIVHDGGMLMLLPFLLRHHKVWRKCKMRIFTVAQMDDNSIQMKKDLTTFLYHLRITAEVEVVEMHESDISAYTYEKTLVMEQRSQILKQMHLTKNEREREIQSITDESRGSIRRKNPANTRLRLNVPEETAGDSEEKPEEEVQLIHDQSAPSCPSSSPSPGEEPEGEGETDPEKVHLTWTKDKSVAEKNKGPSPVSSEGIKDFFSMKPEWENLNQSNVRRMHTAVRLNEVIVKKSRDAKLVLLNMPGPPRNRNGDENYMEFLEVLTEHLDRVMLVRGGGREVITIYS
Voltage-gated potassium channel subunit beta-2 (Rattus norvegicus), sequence (P62483 whole entry, looked up): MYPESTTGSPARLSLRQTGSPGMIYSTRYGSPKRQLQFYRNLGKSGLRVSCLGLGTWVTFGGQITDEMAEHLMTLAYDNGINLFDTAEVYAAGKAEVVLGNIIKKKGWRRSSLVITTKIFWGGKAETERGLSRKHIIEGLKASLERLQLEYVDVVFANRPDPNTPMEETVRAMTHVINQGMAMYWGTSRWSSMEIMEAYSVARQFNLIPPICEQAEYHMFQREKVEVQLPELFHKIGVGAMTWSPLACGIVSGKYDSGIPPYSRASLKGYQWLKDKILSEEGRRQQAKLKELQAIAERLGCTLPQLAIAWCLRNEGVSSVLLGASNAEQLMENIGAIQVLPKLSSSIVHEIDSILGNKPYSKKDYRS
Dual specificity protein phosphatase 6 (Homo sapiens), sequence (Q16828 whole entry, looked up): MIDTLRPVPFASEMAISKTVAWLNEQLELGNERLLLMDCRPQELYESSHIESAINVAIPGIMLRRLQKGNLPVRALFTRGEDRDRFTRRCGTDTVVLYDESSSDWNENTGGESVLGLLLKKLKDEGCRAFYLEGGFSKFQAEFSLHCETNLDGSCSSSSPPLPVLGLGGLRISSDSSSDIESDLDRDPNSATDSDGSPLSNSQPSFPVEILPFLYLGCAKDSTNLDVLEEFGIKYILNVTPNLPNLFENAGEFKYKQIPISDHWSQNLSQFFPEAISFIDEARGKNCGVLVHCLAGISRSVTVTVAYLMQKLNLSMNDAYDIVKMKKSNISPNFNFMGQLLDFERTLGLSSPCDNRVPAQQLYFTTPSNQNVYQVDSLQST
Alpha-2C adrenergic receptor (Homo sapiens), sequence (P18825 whole entry, looked up): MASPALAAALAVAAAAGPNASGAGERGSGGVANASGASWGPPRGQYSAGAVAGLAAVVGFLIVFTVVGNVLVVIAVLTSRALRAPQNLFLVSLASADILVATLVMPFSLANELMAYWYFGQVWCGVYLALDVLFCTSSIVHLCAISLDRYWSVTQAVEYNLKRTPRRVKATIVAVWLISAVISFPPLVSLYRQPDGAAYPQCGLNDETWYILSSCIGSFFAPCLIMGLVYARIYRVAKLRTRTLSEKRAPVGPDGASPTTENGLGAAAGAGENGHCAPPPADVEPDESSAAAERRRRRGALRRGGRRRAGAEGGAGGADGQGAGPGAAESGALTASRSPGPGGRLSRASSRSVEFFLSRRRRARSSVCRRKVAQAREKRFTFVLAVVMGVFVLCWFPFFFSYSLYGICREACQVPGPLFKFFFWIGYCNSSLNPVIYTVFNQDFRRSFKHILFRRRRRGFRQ
Muscarinic acetylcholine receptor M4 (Homo sapiens), sequence (P08173 whole entry, looked up): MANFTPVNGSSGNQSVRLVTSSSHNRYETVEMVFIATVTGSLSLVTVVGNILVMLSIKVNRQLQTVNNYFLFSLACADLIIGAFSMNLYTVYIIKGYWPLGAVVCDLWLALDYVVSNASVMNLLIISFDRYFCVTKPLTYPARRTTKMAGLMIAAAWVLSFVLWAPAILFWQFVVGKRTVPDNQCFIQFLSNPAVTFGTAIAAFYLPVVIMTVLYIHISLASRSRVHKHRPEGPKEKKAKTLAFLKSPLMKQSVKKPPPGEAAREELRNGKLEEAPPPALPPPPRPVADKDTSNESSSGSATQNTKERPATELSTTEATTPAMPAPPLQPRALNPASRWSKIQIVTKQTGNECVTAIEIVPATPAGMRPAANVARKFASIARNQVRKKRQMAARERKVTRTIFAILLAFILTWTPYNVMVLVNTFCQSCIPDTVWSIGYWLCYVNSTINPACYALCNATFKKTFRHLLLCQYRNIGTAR

N#Cc1c(-c2ccc(Cl)cc2)c2c([nH]c1=S)CCCC2
normalized thallium flux (PubChem AID 1714): 0.0281 (active)
normalized thallium flux [1]: 0.0403 (active)
thallium flux rate (normalised fluorescence) [2]: 0.0184 (active)
raw Tl+ flux slope (below DMSO = inhibition, above = activation) [3]: 0.0302 (active)
thallium flux slope [4]: 0.0192 (active)

CC(C)OC(=O)C(C)(C)Oc1ccc(C(=O)c2ccc(Cl)cc2)cc1
cell count [5]: 484
inhibition [5]: -9% (inactive)
inhibition of aggregation [6]: 28.8% (inactive)
nuclei count [6]: 89.5%
inhibition [7]: -10.1% (inactive)
nuclei count [7]: 97.2%
z-score [8, 19]: 0.497
z-score [8, 20]: -1.12
z-score [8, 21]: 0.95
inhibition [9]: -8.38% (inactive)
fluorescence slope [10]: -0.446 (inactive)
NADPH fluorescence slope [11]: 1.6e-05 (inactive)
slope [12]: 0.00465 (inactive)
inhibition [13]: -3.15% (inactive) and 23.4% (inactive)
inhibition [14]: -6.93% (inactive)
inhibition [15]: 18.9% (inactive)

C[C@@H]1CCC[C@H](C)N1NC(=O)c1ccc(Cl)c(S(N)(=O)=O)c1
cell count [5]: 625
inhibition [5]: 7.2% (inactive)
inhibition of aggregation [6]: 0.7% (inactive)
nuclei count [6]: 108%
inhibition [7]: -55.3% (inactive)
nuclei count [7]: 111%
z-score [8, 19]: -0.0459
z-score [8, 20]: -0.463
z-score [8, 21]: -0.78
inhibition [9]: 21.2% (inactive)
fluorescence slope [10]: -0.465 (inactive)
NADPH fluorescence slope [11]: -5.1e-05 (inactive)
slope [12]: 0.00499 (inactive)
inhibition [13]: 24.4% (inactive)
inhibition [14]: 3.39% (inactive)
inhibition [15]: 20% (inactive)

CCOc1ccc(C2/C(=C(/O)c3ccc(OC)cc3)C(=O)C(=O)N2c2cc(C)on2)cc1OC (centres undefined)
cell count [5]: 314
inhibition [5]: -5.2% (inactive)
inhibition of aggregation [6]: 2.5% (inactive)
nuclei count [6]: 87.7%
inhibition [7]: -84.6% (inactive)
nuclei count [7]: 122%
z-score [8, 19]: 0.762
z-score [8, 20]: 0.679
z-score [8, 21]: -1.01
inhibition [9]: -5.26% (inactive)
fluorescence slope [10]: -0.434 (inactive)
NADPH fluorescence slope [11]: -0.000115 (inactive)
slope [12]: 0.00335 (inactive)
inhibition [13]: -9.21% (inactive)
inhibition [14]: -8.23% (inactive)
inhibition [15]: -11.7% (inactive)

CC(C)CNC(=S)NC(=O)c1ccc(Cl)cc1
normalized thallium flux (PubChem AID 1714): 0.0714 (active)
normalized thallium flux [1]: 0.0638 (active)
thallium flux rate (normalised fluorescence) [2]: 0.0685 (active)
raw Tl+ flux slope (below DMSO = inhibition, above = activation) [3]: 0.0663 (active)
thallium flux slope [4]: 0.0594 (active)

C/C(=N\NC(=S)NC1CCCCC1)c1ccc(C)o1
normalized thallium flux (PubChem AID 1714): 0.0335 (active)
normalized thallium flux [1]: 0.0359 (inactive)
thallium flux rate (normalised fluorescence) [2]: 0.017 (active)
raw Tl+ flux slope (below DMSO = inhibition, above = activation) [3]: 0.0406 (active)

CN1c2ccccc2-c2nc3ccccc3n2C1c1ccco1 (centres undefined)
cell count [5]: 385
inhibition [5]: -3.7% (inactive)
inhibition [7]: 1.9% (inactive)
nuclei count [7]: 99.5%
z-score [8, 19]: 0.728
z-score [8, 20]: 0.674
z-score [8, 21]: -0.101
inhibition [9]: 6.04% (inactive)
fluorescence slope [10]: -0.315 (inactive)
NADPH fluorescence slope [11]: 1.6e-05 (inactive)
fluorescence slope [16]: 0.00492 (inactive)
outcome [17]: inactive
normalised thallium flux (F/F0 slope) [18]: 0.00855 (inactive)
normalized thallium flux [1]: 0.0321 (inactive)
thallium flux rate (normalised fluorescence) [2]: 0.00467 (active)
thallium flux slope [4]: 0.0097 (inactive)
inhibition [13]: 3.48% (inactive)

Cc1ccccc1-c1nc(CS(=O)(=O)CC(=O)N2CCc3ccccc3C2)c(C)o1
normalized thallium flux (PubChem AID 1714): 0.00657 (inactive)
thallium flux rate (normalised fluorescence) [2]: 0.00685 (inactive)
raw Tl+ flux slope (below DMSO = inhibition, above = activation) [3]: 0.0154 (active)

CCn1c(SCC(=O)c2ccc3ccccc3c2)nnc1-c1cccs1
normalised thallium flux (F/F0 slope) [18]: 0.00706 (inactive)
normalized thallium flux [1]: 0.0307 (inactive)
thallium flux rate (normalised fluorescence) [2]: 0.00707 (inactive)
raw Tl+ flux slope (below DMSO = inhibition, above = activation) [3]: 0.0159 (active)
thallium flux slope [4]: 0.0101 (inactive)

O=C(Nc1ccccc1F)C1C2C=CC3(O2)C1C(=O)N(c1cccnc1)C3C(=O)NC1CCCCC1 (centres undefined)
normalized thallium flux (PubChem AID 1714): 0.00547 (active)
normalized thallium flux [1]: 0.0222 (active)
raw Tl+ flux slope (below DMSO = inhibition, above = activation) [3]: 0.0131 (active)
thallium flux slope [4]: 0.0108 (inactive)

COc1c2occc2c(OC)c2c(=O)cc(C)oc12
cell count [5]: 555
inhibition [5]: -5.1% (inactive)
inhibition of aggregation [6]: 13.1% (inactive)
nuclei count [6]: 103%
inhibition [7]: -78.7% (inactive)
nuclei count [7]: 136%
z-score [8, 19]: -0.618
z-score [8, 20]: 0.0772
z-score [8, 21]: -0.0412
inhibition [9]: 21.2% (inactive)
fluorescence slope [10]: -0.445 (inactive)
NADPH fluorescence slope [11]: -4.4e-05 (inactive)
slope [12]: 0.00425 (inactive)
inhibition [13]: -3.66% (inactive)
inhibition [14]: 14.8% (inactive)
inhibition [15]: 36% (inactive)

O=C(CCCN1C(=O)c2ccccc2C1=O)N1CCC(c2ccccc2)C1 (centres undefined)
cell count [5]: 452
inhibition [5]: -8.4% (inactive)
inhibition of aggregation [6]: -32.2% (inactive)
nuclei count [6]: 61.9%
inhibition [7]: -109% (inactive)
nuclei count [7]: 123%
z-score [8, 19]: 1.18
z-score [8, 20]: -1.65
z-score [8, 21]: 0.457
inhibition [9]: -3.5% (inactive)
fluorescence slope [10]: -0.453 (inactive)
NADPH fluorescence slope [11]: -7.2e-05 (inactive)
slope [12]: 0.00674 (inactive)
inhibition [13]: 10.2% (inactive)
inhibition [14]: 10.8% (inactive)
inhibition [15]: -11.3% (inactive)

Cc1ccc(S(=O)(=O)NC(=O)NN2CCCCCC2)cc1
cell count [5]: 604
inhibition [5]: -5.1% (inactive)
inhibition of aggregation [6]: 0% (inactive)
nuclei count [6]: 99.6%
inhibition [7]: -81.9% (inactive)
nuclei count [7]: 122%
z-score [8, 19]: 0.424
z-score [8, 20]: 0.978
z-score [8, 21]: -1.05
inhibition [9]: 21.2% (inactive)
fluorescence slope [10]: -0.457 (inactive)
NADPH fluorescence slope [11]: -5.8e-05 (inactive)
slope [12]: 0.00471 (inactive)
inhibition [13]: 6.39% (inactive) and 32.8% (inactive)
inhibition [14]: 9.08% (inactive)
inhibition [15]: 19.5% (inactive)
